The text below walks through data of paper PMC4336329 (PLoS ONE, 2015).

Molecules are shown by their SMILES. The campaign covered roughly 310,000 compounds. About 14,000 (4.5%) showed an effect of 50% or more. The effect is printed as a negative number. For the sample, strong results were picked, then their nearest neighbours and some compounds at random.
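Also: peak tail current of the secondary pulse compared with the same well before compound.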

In the assay the target is human ether-à-go-go-related gene (hERG) potassium channel (human, UniProt Q12809). Description: primary screen, population patch clamp on CHO cells stably expressing hERG; higher = less effect of the substance.
Chain of human ether-à-go-go-related gene (hERG) potassium channel (Q12809 whole entry, looked up): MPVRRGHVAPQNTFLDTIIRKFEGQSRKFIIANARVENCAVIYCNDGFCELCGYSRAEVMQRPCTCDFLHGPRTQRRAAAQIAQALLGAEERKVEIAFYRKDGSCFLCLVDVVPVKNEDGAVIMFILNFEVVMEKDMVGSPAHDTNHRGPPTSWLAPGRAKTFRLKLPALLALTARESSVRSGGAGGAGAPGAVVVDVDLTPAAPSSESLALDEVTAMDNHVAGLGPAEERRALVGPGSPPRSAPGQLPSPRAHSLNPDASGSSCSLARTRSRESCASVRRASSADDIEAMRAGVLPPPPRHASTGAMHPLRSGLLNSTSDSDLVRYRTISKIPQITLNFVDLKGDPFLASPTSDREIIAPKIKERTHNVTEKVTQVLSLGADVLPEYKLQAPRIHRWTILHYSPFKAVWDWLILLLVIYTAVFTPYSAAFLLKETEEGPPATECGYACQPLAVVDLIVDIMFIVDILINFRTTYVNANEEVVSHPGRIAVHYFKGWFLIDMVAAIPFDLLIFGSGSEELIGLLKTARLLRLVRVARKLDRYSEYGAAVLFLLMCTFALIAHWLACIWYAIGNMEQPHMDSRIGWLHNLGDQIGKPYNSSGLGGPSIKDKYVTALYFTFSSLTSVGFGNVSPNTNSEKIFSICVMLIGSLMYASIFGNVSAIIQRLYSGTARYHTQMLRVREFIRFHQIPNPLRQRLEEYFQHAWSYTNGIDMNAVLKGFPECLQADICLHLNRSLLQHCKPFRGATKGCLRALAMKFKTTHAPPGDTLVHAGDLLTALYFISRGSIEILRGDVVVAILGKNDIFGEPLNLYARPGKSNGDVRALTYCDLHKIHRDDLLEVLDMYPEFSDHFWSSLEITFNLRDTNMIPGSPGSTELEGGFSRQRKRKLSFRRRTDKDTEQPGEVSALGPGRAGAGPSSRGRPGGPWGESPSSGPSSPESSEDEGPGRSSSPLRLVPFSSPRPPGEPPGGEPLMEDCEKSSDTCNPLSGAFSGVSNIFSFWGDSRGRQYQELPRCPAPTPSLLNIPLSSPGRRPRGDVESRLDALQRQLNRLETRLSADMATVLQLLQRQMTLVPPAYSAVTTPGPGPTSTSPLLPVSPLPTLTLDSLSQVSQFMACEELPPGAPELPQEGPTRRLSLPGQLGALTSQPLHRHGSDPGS
Turning to `CCOC(=O)c1[nH]cnc1C(=O)N[C@@H](C)c1ccccc1`, the “hERG current change (%, negative = inhibition) at 10uM” value is given as -5.33%.

For the compound `Cc1cc(-c2ccco2)n(CC(=O)NCc2ccco2)n1`, the “hERG current change (%, negative = inhibition) at 10uM” value is 8.48%.

Take `CC(C)Cn1c(SCC(=O)N2CC(=O)Nc3ccccc32)nc2ccccc21`: the “hERG current change (%, negative = inhibition) at 10uM” value is 4.27%.

In the case of `Cc1nnc(SCC(N)=O)n1CC1CCCO1` (stereo not drawn), the “hERG current change (%, negative = inhibition) at 10uM” value is on record as 3.55%.

Consider `Cc1ccc[n+](CC(=O)Nc2ccc([N+](=O)[O-])cc2)c1.[Cl-]`, for which the “hERG current change (%, negative = inhibition) at 10uM” value is recorded as 10.9%.

On to `CCCCCCn1cc(C(=O)O)c(=O)c2ccccc21`, for which the “hERG current change (%, negative = inhibition) at 10uM” value is reported as -75.8%.

As for `O=C1CCC(C(=O)Nc2ccc(Cl)cc2)N1` (stereo not drawn), the “hERG current change (%, negative = inhibition) at 10uM” value is 28%.

As to `O=C1NC(Cc2ccccc2)C(=O)N1Cc1cc([N+](=O)[O-])cc2c1OCOC2` (stereo not drawn), the “hERG current change (%, negative = inhibition) at 10uM” value is listed as 7.47%.

Consider `Fc1ccc(-c2csc3ncnc(N4CCN(Cc5ccccc5)CC4)c23)cc1`, for which the “hERG current change (%, negative = inhibition) at 10uM” value is recorded as -2.14%.

For `O=C1/C(=C\c2ccco2)SC(=S)N1Cc1ccccc1`, the “hERG current change (%, negative = inhibition) at 10uM” value was determined as 10.8%.

In the case of `CN1CC(C(=O)c2ccc(F)cc2)C(c2ccc(F)cc2)C1` (stereo not drawn), the “hERG current change (%, negative = inhibition) at 10uM” value came out at -30.2%.

On to `CCOC(=O)c1ccc(NC(=S)Nc2ccc3[nH]c(=O)[nH]c3c2)cc1`, for which the “hERG current change (%, negative = inhibition) at 10uM” value is given as 1.23%.

On to `CCOC(=O)CNC(=S)N(Cc1ccccc1F)C1CCCCC1`, for which the “hERG current change (%, negative = inhibition) at 10uM” value was -73%.

Consider `CC[C@H](C)[C@@H](C(=O)N1CCNCC1)n1cc([C@@H](N)CC(C)C)nn1.Cl`, for which the “hERG current change (%, negative = inhibition) at 10uM” value came out at 11.9%.

Consider `Cc1ccc(C(=O)N/C(=C/c2ccccc2F)C(=O)NCCCn2ccnc2)cc1`, for which the “hERG current change (%, negative = inhibition) at 10uM” value is reported as -40.5%.

For `O=C(N/C(=C\c1ccc(Br)cc1)C(=O)N1CCOCC1)c1ccc(Br)o1`, the “hERG current change (%, negative = inhibition) at 10uM” value is reported as -67.1%.

Take `Cc1nn(Cc2ccccc2)c(Cl)c1/C=C/C(=O)OC(C)C(=O)N1CCCC1` (stereo not drawn): the “hERG current change (%, negative = inhibition) at 10uM” value was 18.7%.

Regarding `CN(CC(=O)Nc1ccccc1C(F)(F)F)C(=O)COc1ncnc2ccccc12`, the “hERG current change (%, negative = inhibition) at 10uM” value is on record as 1.42%.

With `O=C(/C=C/c1ccco1)N1CCN(S(=O)(=O)/C=C/c2ccccc2)CC1`, the “hERG current change (%, negative = inhibition) at 10uM” value was -45%.

In the case of `Cc1ccccc1CSCC(=O)NCCSc1ccccn1`, the “hERG current change (%, negative = inhibition) at 10uM” value is -3.24%.

`Cc1cc(C(=O)NC2CCCN(Cc3ccc(Cl)cc3)C2)c(C)o1` (stereo not drawn): the “hERG current change (%, negative = inhibition) at 10uM” value is recorded as -11.9%.

With `COc1ccc(/C=C(\NC(=O)c2ccc(Cl)cc2)C(=O)NCCCn2ccnc2)cc1OC`, the “hERG current change (%, negative = inhibition) at 10uM” value is recorded as 13.9%.

As for `CCCc1ccc2oc(C(=O)N(Cc3ccncc3)CC3CCCO3)c(C)c2c1` (stereo not drawn), the “hERG current change (%, negative = inhibition) at 10uM” value is -71.6%.

Take `O=C(NCCN1CCOCC1)c1cccc(S(=O)(=O)N2CCCC2)c1`: the “hERG current change (%, negative = inhibition) at 10uM” value worked out at 6.43%.
